In PubChem BioAssay AID2235 (The Scripps Research Institute Molecular Screening Center, 2010):
The campaign covered roughly 320,000 compounds. About 2,800 (0.88%) were called active. This is one part of a sample in which actives are shown more often than they occur.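 How the source made its calls: active means inhibition above the mean inhibition of all tested compounds plus 3 SD, computed separately for each screening campaign (cut at about 15% in these data); inactive means the rest.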

Target: Serine/threonine-protein phosphatase PP1-alpha catalytic subunit (Homo sapiens) (UniProt P62136)
Assay: inhibition of human PP1 catalytic subunit – biochemical, fluorescence, OMFP substrate, single point, counter-screen for PP5 inhibitor project, primary screen (AID 2235)
Conditions: purified PP1alpha, at 6.7 µM, hits give high values

Chain of Serine/threonine-protein phosphatase PP1-alpha catalytic subunit (Homo sapiens) (P62136 whole entry, looked up): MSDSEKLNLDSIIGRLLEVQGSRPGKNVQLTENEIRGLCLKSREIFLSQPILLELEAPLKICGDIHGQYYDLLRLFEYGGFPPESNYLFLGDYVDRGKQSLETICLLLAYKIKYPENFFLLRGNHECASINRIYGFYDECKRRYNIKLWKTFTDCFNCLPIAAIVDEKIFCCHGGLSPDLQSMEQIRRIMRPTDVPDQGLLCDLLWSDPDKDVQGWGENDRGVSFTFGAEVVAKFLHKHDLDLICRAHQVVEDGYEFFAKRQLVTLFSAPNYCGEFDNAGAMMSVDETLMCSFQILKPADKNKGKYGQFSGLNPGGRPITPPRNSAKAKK

Structure (SMILES) | inhibition
c1ccc(C(c2ccccc2)N2CCN(Cc3nnnn3C3CCCCC3)CC2)cc1 | 1.36% (inactive)
CCCN1CCN(C(=O)CCCNC(=O)c2ccc(Cl)cc2)CC1 | -3.09% (inactive)
Cc1ccnc(N2CCN(C(=O)CSc3nc4ccccc4nc3N3CCCCC3)CC2)c1 | 2.11% (inactive)
Cc1ccc(OCC(=O)Nc2ccc(-c3nc4ncccc4o3)cc2)cc1 | 0.81% (inactive)
CC(C)=CC(=O)Nc1nnc(-c2ccc(F)cc2)s1 | -5.78% (inactive)
CC(=O)c1ccc(N2C(=NC(=O)C(C)C)SC3CS(=O)(=O)CC32)cc1 (centres undefined) | -3.39% (inactive)
CN(C)[C@@H]1C(=O)C(C(N)=O)=C(O)[C@@]2(O)C(=O)C3=C(O)c4c(O)ccc(Cl)c4[C@@H](O)[C@H]3C[C@@H]12 | 5.56% (inactive)
CCCn1nc(C(=O)Nc2ccc3nc(C)sc3c2)c2ccccc2c1=O | -3.9% (inactive)
Cc1ccc(NC(=O)CSc2nnc(COc3ccccc3C)o2)cc1 | -4.67% (inactive)
OCCNc1nc(Nc2ccc(Cl)c(Cl)c2)nc2ccccc12 | 23.4% (active)
Cc1cc(C)n(C(=O)c2ccc(S(=O)(=O)N3CCCC3)cc2)n1 | 2.03% (inactive)
C=CCNC(=O)CSc1nc2scc(-c3ccco3)c2c(=O)n1CC=C | 3.47% (inactive)
COc1ccccc1NC(=O)CSc1nc2sc3c(c2c(=O)n1-c1ccccc1)CCN(C)C3 | 21.4% (active)
C=CCOc1ccc(/C=C2\SC(=S)N(CCC(=O)O)C2=O)cc1 | 6.24% (inactive)
O=C(COC(=O)c1ccccc1SCC(=O)N1CCCC1)Nc1ccccc1OC(F)F | -0.81% (inactive)
O=S(=O)(NCc1ccc2c(c1)OCO2)c1cccc2nsnc12 | -1.4% (inactive)
Cc1ccc2c(CN3CCN(S(=O)(=O)c4ccccc4C(F)(F)F)CC3)cc(=O)oc2c1 | 16.8% (active)
CCOc1ccccc1N1CN(Cc2ccccc2)CNC1=S | -3.54% (inactive)
CCOC(=O)N1CCN(S(=O)(=O)c2cc3c(cc2C)NC(=O)CO3)CC1 | -2.81% (inactive)
CCS(=O)(=O)C1=NSC2=NC(=O)/C(=C\c3ccc(OS(=O)(=O)c4ccccc4)cc3)C(=N)N21 | 1.95% (inactive)
CN(CC(=O)Nc1ccc(Cl)cc1)C(=O)CNC(=O)c1ccc2ccccc2c1 | -2.18% (inactive)
CCn1cc(CNC(=O)c2cc([N+](=O)[O-])c(C)c([N+](=O)[O-])c2)cn1 | -2.81% (inactive)
O=C(CN1C(=O)C2C3C=CC(C3)C2C1=O)NCC1COc2ccccc2O1 (centres undefined) | 0.06% (inactive)

Structure (SMILES) | inhibition
CCOC(=O)c1cc(-c2ccc(F)cc2)n(CC(=O)NCc2ccccn2)c1C | -3.29% (inactive)
Cc1ccc(-c2nc3ccccc3[nH]2)cc1N | -2.81% (inactive)
N#Cc1ccccc1S(=O)(=O)N1CCN(Cc2c(O)ccc3ccccc23)CC1 | 0.2% (inactive)
Cc1c(-c2nn(C)c(=O)c3ccccc23)oc2ccc(F)cc2c1=O | 3.07% (inactive)
Clc1ccccc1CSc1nnc(-c2ccco2)c(-c2ccco2)n1 | 24.6% (active)
CC1CCCN(S(=O)(=O)c2ccc(C(=O)Nc3nnc(-c4ccncc4)o3)cc2)C1 (centres undefined) | 7.97% (inactive)
CCS(=O)(=O)N1Cc2ccccc2CC1C(=O)Nc1nc2ccc(F)cc2s1 (centres undefined) | 3.36% (inactive)
Cc1cc(NC(=O)OC(C)C)ccc1-c1ccc(NC(=O)OC(C)C)cc1C | -5.37% (inactive)
N#CC1=C(N)Oc2c(ccc3cccnc23)C1c1ccncc1 (centres undefined) | -1.75% (inactive)
O=C(NCc1ccccn1)c1ccc2nc(-c3ccco3)c(-c3ccco3)nc2c1 | 31.1% (active)
CC(=O)Nc1ccc(S(=O)(=O)NC(C)C(=O)OCC(=O)NC2CCCC2)cc1 (centres undefined) | -2.23% (inactive)
CCCCn1c(SCc2ncc(-c3ccccc3)o2)nc2cc(S(N)(=O)=O)ccc21 | 17.9% (active)
O=C(N/N=C\C1CC=CCC1)c1ccc(Br)o1 (centres undefined) | 2.42% (inactive)
Cc1noc(C)c1S(=O)(=O)NCCc1ccc(S(N)(=O)=O)cc1 | -1.43% (inactive)
COc1ccc(C)cc1-n1nnnc1SCc1nc2ccccc2c(=O)[nH]1 | 9.72% (inactive)
CCCCCCCCCCOC(=O)Cn1c(COc2ccc(C)cc2)[n+](C)c2ccccc21 | 44.7% (active)
Cc1nn(C)cc1CNC(=O)Nc1ccc(Cl)cc1 | -6.68% (inactive)
Cc1ccc2nc(N3C(=O)C(O)=C(C(=O)c4ccco4)C3c3cccc(O)c3)sc2c1 (centres undefined) | 21.7% (active)
Cc1cccc(N(Cc2ccccc2)C(=O)c2ccccc2F)c1 | 0.11% (inactive)
O=C(NCc1ccc2c(c1)OCO2)C12CC3CC(CC(C3)C1)C2 | -3.56% (inactive)
COCCNC(=O)Nc1ccc2nc(-c3ccco3)c(-c3ccco3)nc2c1 | 22.8% (active)
O=C(NCCc1ccccc1)C1CCC(Cn2c(=O)c3ccccc3n(Cc3cccnc3)c2=O)CC1 (centres undefined) | -0.9% (inactive)
Cc1cc2oc(=O)cc(CN3CCN(S(=O)(=O)c4cccs4)CC3)c2cc1C(C)C | -3.33% (inactive)

Structure (SMILES) | inhibition
COc1ccc2c(CN3CCN(S(=O)(=O)c4cccs4)CC3)cc(=O)oc2c1 | 4.63% (inactive)
CNC(=O)C1CCN(S(=O)(=O)c2c(C)noc2/C=C/c2cccc(C)c2)CC1 | 0.59% (inactive)
COCCNC(=O)c1ccccc1NS(=O)(=O)c1ccc(C)c([N+](=O)[O-])c1 | -0.54% (inactive)
CCCn1nnnc1NCc1ccc(CC)cc1 | 0.05% (inactive)
Cc1ccc2nc(N(CCN(C)C)C(=O)C3=COCCO3)sc2c1 | -4.21% (inactive)
CCN(CC(=O)Nc1ccc(NC(C)=O)cc1)C(=O)CSC(=S)N1CCCC1 | -1.09% (inactive)
COc1ccc2nc(/N=C(\N)NC(=O)Nc3ccccc3)nc(C)c2c1 | 7.87% (inactive)
O=C(c1ccc(Cl)c(S(=O)(=O)N2CCCCCC2)c1)N1CCN(c2ccc(O)cc2)CC1 | 5.02% (inactive)
O=C(COc1ccc(S(=O)(=O)NCc2ccccc2)cc1)N1CCOCC1 | 0.87% (inactive)
O=C1C2N=NN(CC(=O)N3N=C(c4cccc5ccccc45)CC3c3ccccc3)C2C(=O)N1c1ccccc1 (centres undefined) | 30.5% (active)
C=CCSc1nnc(N2C(=O)C(O)=C(C(=O)c3ccco3)C2c2ccc(F)cc2)s1 (centres undefined) | 10.6% (inactive)
COc1ccc(NC(=O)C2C3CCC(O3)C2C(=O)O)cc1OC (centres undefined) | 71.5% (active)
Cc1ccc(N(C(=O)c2ccc(CN3CCOCC3)o2)C(C(=O)NCCC(C)C)c2cccs2)c(C)c1 (centres undefined) | -1.98% (inactive)
CC(C)(C)c1nnc(NC(=O)C2c3ccccc3Oc3ccccc32)s1 | 1.1% (inactive)
COC(=O)C1=NNC2(c3ccc(C)cc3)C(=O)N(c3cccc(C)c3C)C(=O)C12 (centres undefined) | 2.4% (inactive)
CCc1ccc(-c2nn(-c3ccccc3C)cc2C(=O)N2CCN(C3CCS(=O)(=O)C3)CC2)cc1 (centres undefined) | -1.65% (inactive)
CCNS(=O)(=O)c1ccc(NC(=O)Nc2cccc(C(F)(F)F)c2)cc1 | 34.2% (active)
CCn1c(COc2cccc(OC)c2)nnc1SCC(=O)N1CCOCC1 | -1.11% (inactive)
CC(C)c1nnc(NC(=O)CCC(=O)N2CCN(c3cccc(Cl)c3)CC2)s1 | -3.62% (inactive)
N=c1c2c3c(sc2nc2n1CCCCC2)CCCC3 | -1.9% (inactive)
COc1ccccc1NC(=O)CSc1nnc(C)n1CC1CCCO1 (centres undefined) | -1.67% (inactive)
Cn1cnc(C(F)(F)F)c1-c1ccc([N+](=O)[O-])cc1 | -0.23% (inactive)
CCOc1ccc(C(=O)Nc2ccc(S(=O)(=O)NCC3CCCO3)cc2)cc1OCC (centres undefined) | -1.6% (inactive)

Structure (SMILES) | inhibition
Cc1ccc(Oc2nc(-c3ccccn3)nc3ccccc23)cc1 | 17.4% (active)
COc1cc(C2C(C(=O)c3ccc(C)o3)=C(O)C(=O)N2CCc2ccccc2)ccc1O (centres undefined) | 32.7% (active)
Nc1ccc2nc3c(=O)[nH]c(=S)[nH]c3nc2c1 | 41.9% (active)
CC(C)c1ccc(N(C(=O)c2ccco2)C(C(=O)NC2CCCC2)c2cccnc2)cc1 (centres undefined) | 4.81% (inactive)
CC(C)(C)c1ccccc1NC(=O)CN1C(=O)NC2(CCCC2)C1=O | -2.93% (inactive)
CCC(C)N(C(=O)COC(=O)c1nc(Cl)ccc1Cl)C1CCS(=O)(=O)C1 (centres undefined) | -0.12% (inactive)
CS(=O)(=O)N(Cc1nc2sc3c(c2c(=O)[nH]1)CCCC3)C1CCCCC1 | 1.31% (inactive)
CC(=O)Nc1ccc(S(=O)(=O)N2CCn3cccc3C2C)cc1 (centres undefined) | 0.86% (inactive)
CCCCNCc1ccc(SC)cc1 | -2.43% (inactive)
C#CCOCCOCCOCCNc1nc(N2CCN(C(=O)[C@H](CCCCN)n3cc([C@@H](N)C(C)CC)nn3)CC2)nc(N2CCN(C(=O)[C@H](Cc3ccc(O)cc3)n3cc([C@@H](N)C(C)CC)nn3)CC2)n1 (some centres undefined) | 5.1% (inactive)
COC(=O)CC(=O)N1CCN(c2ccc(Cl)c(Cl)c2)CC1 | -1.17% (inactive)
CCOC(=O)c1ccc[n+](CC(=O)Nc2ccccc2OC(F)F)c1 | -3.16% (inactive)
Cc1nn(-c2ccccc2)c2[nH]c(C(F)(F)F)cc(=O)c12 | 2.68% (inactive)
CCOc1cc(C2C(C(=O)c3ccco3)=C(O)C(=O)N2Cc2ccccc2)ccc1O (centres undefined) | 4.74% (inactive)
COc1ccc(CCN2C(=O)c3[nH]nc(-c4ccccc4O)c3C2c2ccc(C)cc2)cc1OC (centres undefined) | 6.53% (inactive)
Cc1ccc(NC(=S)Nc2ncccc2C)c(C)c1 | -1.13% (inactive)
CCCNC(=O)c1ccc(N2CCC3(CC2)CC(c2ccc(Cl)cc2)=NO3)c([N+](=O)[O-])c1 | -4.68% (inactive)
CCN(CC)CCNC(=O)c1ccc(NC(=O)c2cc(-c3ccncc3)nc3ccccc23)cc1 | -7.72% (inactive)
C#CCOCCOCCOCCNc1nc(N2CCN(C(=O)CCCCCCCCCCNC(=O)Cn3cc(CCCCCN)nn3)CC2)nc(N2CCN(C(=O)CCCCCCCCCCNC(=O)[C@H](CO)n3cc(CCCSC)nn3)CC2)n1 | 64.7% (active)
O=C(Nc1cccc(F)c1)c1cc(-c2ccco2)nc2ccccc12 | 17% (active)
